Compound activity as filed in PubChem.
PAD4 inh: blocks human protein arginine deiminase 4. Q9UM07. recombinant PAD4, RCA probe fluorescence polarization. inhibition, % at 6.36 µM. 330,000 tested, 0.41% active. AID 485272;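 active = percent inhibition above a cutoff equal to the mean of all tested compounds plus 3 SD, cut at about 15% in these data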;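 also: 0% = PAD4 with RCA probe and DMSO and 100% = probe without PAD4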
Target sequence (Q9UM07 whole entry, looked up): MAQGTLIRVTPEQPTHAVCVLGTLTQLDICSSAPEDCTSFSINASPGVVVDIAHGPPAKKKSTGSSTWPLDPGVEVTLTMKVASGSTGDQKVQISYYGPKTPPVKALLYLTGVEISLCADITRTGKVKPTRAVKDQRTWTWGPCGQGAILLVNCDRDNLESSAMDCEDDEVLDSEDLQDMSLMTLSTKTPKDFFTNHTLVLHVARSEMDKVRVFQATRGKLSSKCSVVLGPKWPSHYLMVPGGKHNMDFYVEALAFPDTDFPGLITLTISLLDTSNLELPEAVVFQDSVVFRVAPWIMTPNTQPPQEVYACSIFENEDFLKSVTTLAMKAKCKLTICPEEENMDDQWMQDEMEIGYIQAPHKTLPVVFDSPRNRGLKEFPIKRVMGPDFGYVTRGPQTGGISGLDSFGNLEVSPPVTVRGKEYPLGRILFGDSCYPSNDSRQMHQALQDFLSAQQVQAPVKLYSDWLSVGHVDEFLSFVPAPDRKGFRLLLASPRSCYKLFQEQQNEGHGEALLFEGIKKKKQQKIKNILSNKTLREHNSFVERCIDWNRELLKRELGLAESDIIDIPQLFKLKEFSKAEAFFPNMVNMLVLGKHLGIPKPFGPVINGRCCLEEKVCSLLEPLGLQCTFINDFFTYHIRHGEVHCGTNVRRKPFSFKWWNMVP
Fam108B inh: Fam108B inhibition, counter-screen for RBBP9 inhibitors; recombinant Fam108B, FP-Rh probe fluorescence polarization; inhibition, % at 9.51 µM; 300,000 tested, 0.33% active; AID 1947;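 active = inhibition above the screen mean inhibition plus 3 SD, computed separately per campaign, cut at about 18% in these data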;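 also: inhibitors lower polarization as less probe binds the enzyme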
LYPLA2 counter: LYPLA2 (human) inhibition in PME1 counter-screen; O95372; recombinant LYPLA2, FP-Rh probe fluorescence polarization; inhibition, % at 5.9 µM; 320,000 tested, 0.38% active; AID 2177;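 active = inhibition above the screen-wide mean plus 3 SD, limit set per campaign, cut at about 26% in these data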;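 also: 0% = LYPLA2 with DMSO and 100% = wells lacking LYPLA2 enzyme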
GSTO1 inh: blocks human GSTO1 in RBBP9 counter-screen | P78417 | recombinant GSTO1, activity-based probe fluorescence polarization | inhibition, % at 5.96 µM | 300,000 tested, 1.1% active | AID 1974;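 active = inhibition above the campaign mean inhibition plus 3 SD, cut at about 35% in these data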;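 also: 0% = GSTO1-1 with DMSO and 100% = wells lacking GSTO1-1 enzyme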
PME-1 inh: PME-1 (human) inhibition; Q9Y570; recombinant PME-1, FP-Rh probe fluorescence polarization; inhibition, % at 5.9 µM; 320,000 tested, 0.53% active;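 active = inhibition above the campaign mean of all compounds plus 3 SD, cut at about 26% in these data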;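 also: competitive labeling of PME-1 active site by serine hydrolase directed probe; 0% = PME-1 with DMSO and 100% = wells lacking PME-1 enzyme; inhibitors block probe labeling so polarization falls and inhibition rises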
LYPLA1 counter: blocks human lysophospholipase 1, a PME1 counter-screen; 320,000 tested, 0.16% active; inhibition, % at 5.9 µM; O75608; recombinant LYPLA1, FP-Rh probe fluorescence polarization; AID 2174;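 active = inhibition above the mean of all tested compounds plus 3 SD, set per campaign, cut at about 14% in these data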;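 also: inhibitors block serine hydrolase probe labeling of LYPLA1 so polarization falls; 0% = enzyme with DMSO and 100% = wells lacking LYPLA1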
The depositor's hits bear a star; nt = no result shown. Compounds with a hit are over-represented: about 1.8% of the library has one in this group of screens.

SMILES	PAD4 inh	Fam108B inh	LYPLA2 counter	GSTO1 inh	PME-1 inh	LYPLA1 counter
O=C(CCl)Nc1cn(-c2ccccc2)nc1-c1ccccc1	4	-6	-6	51*	-2	-4
Cc1cc(C)n(-c2ccc(C(=O)OCC(=O)N3CCN(c4ccccc4)CC3)cc2)n1	-3	nt	nt	nt	nt	nt
COc1ccc2cc3c(N)c(C(=O)NCc4ccco4)sc3nc2c1	-2	5	-1	0	35*	-6
Cc1ccc(S(=O)(=O)N2CCOCC2)cc1NC(=O)COC(=O)c1cccnc1Cl	1	4	5	11	29*	2
CC(C)c1ccc2[nH]c(O)c(N=NC(=O)c3cccc(S(=O)(=O)N4CCCCC4)c3)c2c1	-8	8	1	1	53*	-2
O=C(O)c1cc(Nc2cc(Cl)c3nonc3c2[N+](=O)[O-])ccc1O	6	0	20	36*	-1	-2
CCN(CC(=O)NCc1ccc(Cl)cc1)C(=O)c1cccc(S(=O)(=O)Nc2ccc(OC)cc2)c1	-3	-3	0	5	0	0
CCNC(=O)N1c2ccc(OCC)cc2C(C)=CC1(C)C	-7	-1	4	18	2	2
CCC(=O)NC(c1ccc(C)cc1)c1cc([N+](=O)[O-])c2cccnc2c1O (stereo unspecified)	25*	2	2	13	9	-6
O=C(Cn1cnc2c(OCc3ccccc3)ncnc21)NCC1CCCO1 (stereo unspecified)	-3	nt	nt	nt	nt	nt
Cc1cccc(Nc2nnc(SC/C(O)=C(\C#N)c3nc4ccccc4[nH]3)s2)c1C	-3	6	6	3	82*	0
CN(CCC1CCOCC1)C(=O)C1CCC(=O)N(CCc2cccc(F)c2)C1 (stereo unspecified)	4	-3	14	4	-4	5
Cc1cc(C(=O)CSc2nc(N)cc(N)n2)c(C)n1-c1cccc(C(F)(F)F)c1	-14	-1	1	-9	29*	-4
CCOc1ccccc1O[C@H](c1ccccc1)[C@H]1CNCCO1	-3	3	0	1	1	1
COc1ccc(N2Cc3ccc(C(=O)N/N=C\c4ccc(O)cc4O)cc3C2)cc1	-8	50*	31*	-20	48*	-8
Cc1ccc2nc(CCl)[n+]([O-])c(-c3ccccc3)c2c1	-10	0	25	36*	-4	2
Nc1ccccc1SC/C=C/CSc1ccccc1N	-4	3	4	8	0	6
C/C(=N\Nc1cccc([N+](=O)[O-])c1)c1ccccc1O	-5	8	-1	-2	45*	-6
O=C(C1CC(=O)N(c2ccc3c(c2)OCCO3)C1)N1CCN(c2cccc(C(F)(F)F)c2)CC1 (stereo unspecified)	0	1	13	4	0	3
O=S(=O)(NCC(c1cccnc1)N1CCN(Cc2ccccc2)CC1)c1cc(F)ccc1F (stereo unspecified)	-2	-2	-3	-1	0	1
C/C(=N/Nc1ccc(C(=O)O)cc1)c1ccc(O)c(O)c1O	2	-2	-7	45*	-13	-4
CCCCn1c(N)c(N(CC(C)C)C(=O)Cc2ccc3c(c2)OCCO3)c(=O)[nH]c1=O	-2	-2	1	2	-6	5
Brc1ccc(N=NNc2ccccc2)cc1	0	3	1	0	33*	-3
O=C(N/N=C/c1c[nH]c2ccccc12)C1CC1(c1ccccc1)c1ccccc1 (stereo unspecified)	3	12	6	-1	31*	1
O=C(Nc1cccc(-c2cnc3ccccc3n2)c1)c1ccco1	-2	-5	-6	-2	-5	-4
CCCCc1c(C)c2ccc(OCC(C)=O)cc2oc1=O	-3	0	-4	-9	-6	-3
O=C(/C=C/c1ccco1)NC(=S)Nc1ccc(N2CCCC2)cc1	1	1	13	50*	16	5
Cc1noc(C)c1CSCC(=O)N(C)CC(=O)Nc1ccccc1Br	0	-3	3	1	2	3
Cc1ccc(SCC2=NN(c3nc(C)cc(C)n3)C(=O)C2)cc1	-3	0	-1	37*	3	0
